Only some compounds are listed: those with a hit (about 1.5% of all), similar ones and a draw of the others.
SARS 3CLpro inh – SARS-CoV 3CLpro protease inhibitors, primary screen, biochemical, quenched FRET. Replicase polyprotein 1ab (Severe acute respiratory syndrome coronavirus), P0C6X7. recombinant SARS-CoV 3CLpro, quenched FRET peptide cleavage. inhibition, % at 6 µM. 290,000 tested, 0.14% active. AID 1706, 2009; in the data active means inhibition above about 12%
CCHF vOTU inh-1 – CCHFV vOTU protease inhibitors, primary screen, biochemical, Pep-AMC substrate, fluorescence. inhibition, % at 11.5 µM. 370,000 tested, 0.55% active; further: 0% = vehicle wells with enzyme and 100% = no enzyme wells
RecA splice inh – Mtb RecA intein splicing inhibitors, primary screen, biochemical, fluorescence, HTS; Protein RecA (Mycobacterium tuberculosis (strain ATCC 25618 / H37Rv)), P9WHJ3; cell-free RecA intein splicing; inhibition, % (test concentration not listed); 290,000 tested, 0.75% active; in the data active means inhibition above about 30%;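 further: 0% = vehicle wells and 100% = reference inhibitor control wells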
DUSP3 inh – VHR1 phosphatase inhibitors, primary screen, biochemical, absorbance, uHTS; AID 1654, 2009; inhibition, % at 13.3 µM; recombinant VHR phosphatase, pNPP absorbance; 290,000 tested, 0.52% active; Dual specificity protein phosphatase 3 (Homo sapiens), P51452; in the data active means inhibition above about 50%
Target sequence (P51452 whole entry, looked up): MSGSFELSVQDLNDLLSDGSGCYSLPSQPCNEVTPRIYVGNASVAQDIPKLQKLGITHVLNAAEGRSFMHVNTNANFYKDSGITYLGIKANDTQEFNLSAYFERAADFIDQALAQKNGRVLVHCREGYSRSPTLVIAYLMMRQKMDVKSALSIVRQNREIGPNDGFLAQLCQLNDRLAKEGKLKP
CCHF vOTU inh-2 – CCHFV vOTU protease inhibitors, confirmation, biochemical, Pep-AMC substrate, fluorescence; Recombinant CCHFV vOTU; inhibition, % at 11.5 µM; 1,900 tested, 17% active; shares compounds with CCHF vOTU inh-1
Active calls of the source: *; i = inactive; . = not tested or not shown. Unless noted, no stated cut-off is given here; in the data, active means inhibition above about 30%; inactive means the rest.

SMILES	SARS 3CLpro inh	CCHF vOTU inh-1	RecA splice inh	DUSP3 inh	CCHF vOTU inh-2
S=C(Nc1ccc2nsnc2c1)N1CCCC1	-1	105*	.	25	-12
CCOC(=O)c1cn(-c2c(C)n(C)n(-c3ccccc3)c2=O)c2c(F)c(F)c(F)cc2c1=O	1	-5	0	13	.
CCNC(=O)N1CCN(c2ccc(N3CCN(C(=O)NCC)[C@H](C)C3)c(C)c2)[C@@H](C)C1	.	15	.	.	.
CCN(CC)C(=O)CC[C@@H]1CC[C@]2(CCCN(Cc3cccnc3)C2)O1	.	-1	.	.	.
CC(C)C[C@H](NC(=O)c1[nH]cnc1C(=O)N[C@@H](C)C(=O)OC(C)(C)C)C(=O)OC(C)(C)C	.	30*	-7	0	32*
CCOCCn1c(=O)c2c(nc3n2CCN3c2ccc(CC)cc2)n(C)c1=O	.	11	-2	.	.
CC(C)(C)C(=O)[C@@H]1[C@@H]2C(=O)N(Cc3ccccc3)C(=O)[C@@H]2[C@H]2c3ccccc3C=CN12	4	.	.	29	.
Cc1cc[n+](-c2[nH]c(=O)sc2/C=N/N=C(\[O-])c2ccncc2)cc1	-3	31*	-3	22	-18
CC(O)(c1ccc(F)c(F)c1)c1nc(-c2cccc(C(F)(F)F)c2)cs1 (stereo not given)	.	39*	.	.	5
O=C(c1ccccc1)c1coc2c1C(=O)c1ccccc1C2=O	4	34*	17	4	59*
Cc1cc(Br)ccc1NC(=O)CN1C(=O)C2CC=CCC2C1=O (stereo not given)	.	-2	.	.	.
COC(=O)c1ccc(CNC(=O)C2CCC(=O)N(CCN3CCOCC3)C2)cc1 (stereo not given)	-5	7	0	0	.
COc1ccc(CN(C)C(=O)[C@H]2O[C@@H](n3ccc(=O)[nH]c3=O)[C@H](O)[C@@H]2O)cc1OC	.	30*	.	.	3
CCCc1nc2c(=O)n(C)c(=O)nc-2n(C)n1	-2	113*	.	.	94*
CN(C)CCNC(=O)C1(C)Cc2c(-c3cccc(C(F)(F)F)c3)ccnc2O1 (stereo not given)	.	-3	.	.	.
CCN(CC)CCCNC(=O)c1ccc2c(SCC(=O)O)c3c(nc2c1)CCC3	-3	.	3	14	.
CCCCn1c(N)c(N(CC(C)C)C(=O)CSCC(=O)Nc2cccc(C)c2)c(=O)[nH]c1=O	.	34*	.	.	-21
C=CCC[C@H](Cc1ccc(F)cc1)C(=O)OC[C@@H](Cc1c[nH]c2ccccc12)NC(=O)[C@@H](CC=C)CC(=O)N[C@@H](CO)Cc1ccccc1	.	32*	.	.	11
Cc1ccccc1NS(=O)(=O)c1cc(C(=O)NCc2ccncc2)ccc1Cl	-2	-7	0	32	.
O=C(CSc1nc(=O)n(CCCN2CCOCC2)c2c1CCC2)Nc1ccc(F)cc1F	.	32*	1	.	-18
Cc1ccc(-n2c(SCC(N)=O)nnc2-c2ccc(S(=O)(=O)N3CCCCC3)cc2)c(C)c1	-1	-1	0	-45	.
CC(CN1CCOCC1)OC(=O)c1ccccc1Br (stereo not given)	3	32*	0	-1	-28
CCc1nc2c(OCc3ccc(F)cc3)cccn2c1N(C)C(=O)COc1ccccc1	.	-5	.	.	.
CC1(C)C(=S)N(Cc2ccccc2)c2ccccc21	1	-10	-1	-16	.
CCCCCCn1c(=O)n2n(c1=O)[C@@H]1CN(S(=O)(=O)c3ccc(C)cc3)C[C@]1(O)[C@@H](OC(=O)Nc1cccs1)C2	.	34*	.	.	-6
SMILES	SARS 3CLpro inh	CCHF vOTU inh-1	RecA splice inh	DUSP3 inh	CCHF vOTU inh-2
CC(C)n1c(SCC(=O)Nc2nncs2)nnc1-c1ccco1	0	.	0	34	.
COc1ccc(S(=O)(=O)N2CCCCCC2)cc1C(=O)N1CCN(c2ccccc2O)CC1	.	-9	.	.	.
CCc1cc[n+](C2=C([O-])c3ccccc3C(=O)/C2=N\S(=O)(=O)c2cccs2)cc1	2	105*	30	-4	103*
Cc1ccccc1-c1ccc2c(c1)[C@@H]1C[C@H](N(C)CC3CCCCC3)[C@H]([C@H](C)O)CN1CC2	.	5	.	.	.
O=C1CCCC/C1=C\Nc1ccc(O)cc1	3	35*	-62	10	2
CC1Cc2nc(SCC(=O)NCc3ccco3)n(-c3ccccc3)c(=O)c2S1 (stereo not given)	0	30*	4	12	0
C=CC[C@H](CC(=O)N(CCO)Cc1ccccc1)C(=O)N[C@@H](COC(=O)[C@@H](CC=C)CC(=O)OC(C)(C)C)Cc1c[nH]c2ccccc12	.	33*	.	.	2
Oc1ccc(Cl)cc1CNc1cccc2cccnc12	3	102*	13	-4	-4
COc1cc2c(cc1OC)-c1cc3ccc(OC)c(OC)c3c[n+]1CC2	.	21	.	.	.
Cc1ccc(S(=O)(=O)N2[C@@H](c3ccc(Cl)c(Cl)c3)C(C(=O)O)=C[C@H]2CC2CCCC2)cc1	.	34*	.	.	18
O=C(Nc1cccc(OC(F)(F)F)c1)C1Cc2c(-c3ccccc3Oc3ccccc3)ccnc2O1 (stereo not given)	.	30*	.	.	-5
COc1cc2c(c(OC)c1)[C@H](/C=C/c1ccccc1)[C@@H]([C@H](O)CO)OC2	.	-4	.	.	.
CN(c1ccc(Cl)cc1)c1cc(=O)n(C)c2ccccc12	4	18	4	27	.
Nn1cnnc1N/N=C/c1cc(Br)cc(Br)c1O	-3	104*	-6	32	-13
O=C(Nc1ccc2nsnc2c1)N1CCCCCC1	-4	-2	-5	12	.
CCC12CCCN3CCc4c(n(c5ccccc45)C(O)(C(=O)OC)C1)C32 (stereo not given)	-5	42*	-3	5	-6
N#C/C(=C\Nc1ccc2c(c1)OCCO2)c1nc2ccccc2[nH]1	1	32*	2	-8	3
COc1cccc(OCc2cc(C(=O)N(C)C3CCOCC3)no2)c1	-8	30*	1	-7	-10
O=C(NCC1CCN(C(=O)C(=O)c2cc3ccccc3o2)CC1)c1cc(C(F)(F)F)cc(C(F)(F)F)c1	.	37*	.	.	-11
COc1ccc(N2C(=O)c3ccccc3NC(=O)C2C(=O)NCc2ccco2)cc1 (stereo not given)	.	8	.	.	.
NNC(=O)CN1C(c2ccc(Cl)cc2)=Nc2ccc(Br)cc2C1c1ccccc1 (stereo not given)	8	1	3	24	.
CC(=O)NS(=O)(=O)c1ccc2sc(C)nc2c1	-6	-2	4	17	.
COc1cc(C=c2c3ccccc3n3c2cc(-c2ccccc2)[n+]3C)cc(OC)c1OC	.	85*	.	.	69*
CC(C)NC(=O)N(C)C[C@@H]1OCCCC[C@@H](C)Oc2ccc(NC(=O)Nc3ccc(F)cc3)cc2C(=O)N([C@H](C)CO)C[C@@H]1C	.	32*	.	.	-3
Cn1cc(/C=C2\SC(=S)N(NC(=O)c3ccccc3Cl)C2=O)c2ccccc21	2	31*	.	8	27

Bioassay records: PubChem, several laboratories
